Compound activity from PubChem BioAssay.
A selection: hits, their analogues and other compounds. The true share with any hit is near 9%.
BAZ2B inh: BAZ2B (human) inhibition; Q9UIF8; AlphaScreen BAZ2B-H3K14Ac peptide displacement; Potency, µM (series often up to 114 µM), inactives show top-dose activity change, negative = inhibition, most hits filed as inhibitors; 4.4% of 360,000 active; further: on the % scale 0 is the no-effect control and ±100 the full control effect; nearly all actives have a fitted effect of over 60% in size
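Compounds, titrated to a top concentration of 110 uM, were incubated 30 min at room temperature with preformed BAZ2B/acetyl-K14 H3 peptide complex (50 nM each). Proximity signal was measured by AlphaScreen after 20 min with beads.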
JMJD2A Tudor inh: blocks the human JMJD2A Tudor domain | O75164 | AlphaScreen JMJD2A-Tudor / H3K4me3 peptide binding | Potency, µM (highest dose often 114 µM), without a hit: at the highest dose activity change, negative = inhibition, hits mostly inhibitors | 4.4% of 390,000 active | AID 504339; further: on the % scale 0 is the no-effect control and ±100 the full control effect; nearly all actives have a fitted effect of over 50% in size
PLK1 PBD block: inhibitors of human PLK1 polo-box domain binding; P53350; Plk1 PBD binding of FITC phosphopeptide, fluorescence polarization; Potency, µM, for the others: max response, negative = inhibition, actives largely listed as inhibitors; 2.8% of 360,000 active; AID 720504; further: series mostly up to about 57 µM; on the % scale 0 is the no-effect control and ±100 the full control effect; nearly all actives have a fitted effect of over 65% in size
Target sequence (P53350 whole entry, looked up, the tested form may be a part): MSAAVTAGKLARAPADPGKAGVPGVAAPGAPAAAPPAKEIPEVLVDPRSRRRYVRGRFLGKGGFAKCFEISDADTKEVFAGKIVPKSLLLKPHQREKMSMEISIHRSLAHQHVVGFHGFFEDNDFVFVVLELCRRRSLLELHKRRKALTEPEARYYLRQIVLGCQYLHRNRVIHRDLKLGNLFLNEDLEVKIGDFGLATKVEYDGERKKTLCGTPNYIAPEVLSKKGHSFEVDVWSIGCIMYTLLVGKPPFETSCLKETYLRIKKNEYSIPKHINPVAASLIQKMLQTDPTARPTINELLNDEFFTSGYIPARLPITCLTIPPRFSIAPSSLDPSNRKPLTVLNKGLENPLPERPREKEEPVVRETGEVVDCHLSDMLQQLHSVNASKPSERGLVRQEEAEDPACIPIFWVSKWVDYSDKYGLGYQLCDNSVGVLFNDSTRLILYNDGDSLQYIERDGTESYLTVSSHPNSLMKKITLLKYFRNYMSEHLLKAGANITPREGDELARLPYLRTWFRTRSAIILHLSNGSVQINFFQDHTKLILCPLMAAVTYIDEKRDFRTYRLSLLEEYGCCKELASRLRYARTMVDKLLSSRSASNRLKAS
HP1b binding inh: blocks HP1-beta chromodomain binding to methylated histone tails | P83916 | AlphaScreen HP1-beta / biotin-H3K9me3 peptide binding | Potency, µM (series often up to 114 µM), inactives show at the top dose activity change, negative = inhibition, usual class: inhibitors | 0.56% of 390,000 active | AID 540317; further: nearly all actives have a fitted effect of over 70% in size
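Compound inhibition of the preformed complex between 50 nM HP1-beta and 50 nM biotinylated H3K9me3 peptide was read by AlphaScreen. Buffer was PBS pH 7.4 with 0.01% Tween-20. Incubations ran 30 min at room temperature, with 10 ug/mL donor/acceptor beads.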
12-LOX inh: inhibitors of human 12S-lipoxygenase ALOX12 | purified 12hLO, xylenol orange hydroperoxide absorbance | Potency, µM (top dose mostly 108 µM), inactives show at the top dose activity change, negative = inhibition, actives largely listed as inhibitors | 1.1% of 580,000 active; further: on the % scale 0 is the no-effect control and ±100 the full control effect
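Hydroperoxide product was detected by ferrous iron/xylenol orange as the 573 to 405 nm absorbance ratio. Arachidonic acid at 40 uM (final) was turned over for 30 min at room temperature by 150 nM human 12hLO, pH 7.0 Hepes buffer, after 15 min compound preincubation.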
G9a block: inhibitors of human histone lysine methyltransferase G9a. 8.8% of 350,000 active. Potency, µM (highest dose often 102 µM), without a hit: at the highest dose activity, negative = inhibition, actives largely listed as inhibitors. G9a H3K9 monomethylation, AlphaScreen, 2 h. Q96KQ7; further: on the % scale 0 is the no-effect control and ±100 the full control effect; nearly all actives have a fitted effect of over 75% in size
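Chemiluminescent proximity detection of H3K9 monomethylation, read after 10 min bead incubation in the dark. Reaction: 20 nM G9a, 500 nM biotin-H3K9 peptide, 20 uM SAM cofactor, 2 h, room temperature, following 15 min enzyme-compound preincubation.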
* hit, by the source's call; ? = inconclusive; . = not tested or not shown; ! = not confirmed by another sample; [ ] = another dose, or the depositor's remark. The call rests on the fitted dose curve; in most records, active means well fitted curve in the direction sought with a large enough effect; inconclusive means small, poorly fitted or top-dose-only effect, or another doubt; inactive means no such curve, though single readings can be large; an effect the other way counts as inactive or inconclusive. Potency means the concentration at half of the fitted maximal effect.

SMILES	BAZ2B inh	JMJD2A Tudor inh	PLK1 PBD block	HP1b binding inh	12-LOX inh	G9a block
CC(NC(=O)CCN1N=C(c2ccccc2)CCC1=O)c1ccc2c(c1)OCCO2 (centres undefined)	-5%	.	.	.	.	7%
CC(=O)Nc1cc(NC(C)=O)cc(C(=O)OCC(=O)N(c2ccccc2)C2CCS(=O)(=O)C2)c1 (centres undefined)	-31%	-8%	3%	41%	182%	-3%[12.7 µM]
CCOC(=O)CNC(=O)NCc1cccn1Cc1cccc(C)c1	.	.	.	.	-19%	.
O=C1C2CC=C(Cl)CC2C(=O)N1CC1Cc2ccccc2CO1 (centres undefined)	-35%	-10%	-6%	30%	.	50µM*
Cc1nn(-c2ccccc2)c(N)c1N=Nc1ccccc1	32µM*	56µM*	3%	?	?	45µM*
CCOC(=O)CCCCC(=O)c1[nH]c(=O)[nH]c1CN1CCOCC1	16µM*	35µM*	2%	-37%	-5%	?
O=C(O)c1cc(=O)c2cccc(O)c2[nH]1	.	28µM*	.	49%	-9%	-33%[2.33 µM]
CCCCNc1nc(Oc2ccc(OCCC)nn2)nc(N(C)C)n1	-3%	-8%	.	38%	?	-4%[59 µM]
Cc1nn(C)c(C)c1CCC(=O)N1CCCC(C(=O)c2cccc(OC(C)C)c2)C1 (centres undefined)	-2%	-25%	27µM*	11%	-13%	7%
O=C(N/N=C/c1ccncc1)c1cccs1	-1%	-14%	-2%	11%	.	11%
CC1(C)CCc2cc(-c3ccnc(=S)[nH]3)ccc2O1	-7%	?	-29%	10%	?	?
Cc1ccc(C(=O)O/N=C/c2c(N3CCOCC3)n(C)c3ccccc23)cc1	-35%	-23%	-5%	8%	1%	-4%[12.7 µM]
COc1cc2ccccc2cc1C(=O)Nc1sc2c(c1C(N)=O)CCN(C(C)C)C2	-25%	.	.	.	?	?
CCOC(=O)NNC(=O)CCn1c2c(c3ccccc31)CCCC2	?	-21%	3%	11%	0%	.
CCCc1nn(C)c(C(=O)Nc2ccc(C(C)(C)C)cc2)c1Cl	39%	52%	-2%	121%	-1%	66%[59 µM]
CC(=O)C1=C(O)C(=O)N(Cc2ccco2)C1c1ccc2c(c1)OCO2 (centres undefined)	-7%	-29%	-4%	13%	?	50µM*
COc1cc(/C=C2\SC(=Nc3ccc(O)cc3)NC2=O)cc(OC)c1O	-13%	-8%	-3%	7%	-23%	-42%
COc1ccc(-n2c(=O)c3c4c(sc3n(CC(=O)Nc3cc(C)[nH]n3)c2=O)CCC4)c(OC)c1	.	89µM*	-11%	1%	-9%	?
COC(=O)c1ccc(NC(=O)c2ccccc2N(C)S(=O)(=O)c2ccccc2)cc1	8%	-19%[11.4 µM]	24µM*	-4%	-5%	-38%[59 µM]
O=[N+]([O-])c1ccccc1-c1ccc(/C=N/n2cnnc2)o1	-6%	-29%	-8%	-3%	16%	-1%
COc1cc(NC(=O)C2CC2)c(C(=O)O)cc1OC	11%	-17%	-16%	40%	-1%	50µM*
CC(Oc1ccc(Cl)cc1Cl)C(=O)NC(=S)N1CCc2ccccc21 (centres undefined)	-22%	-34%	-17%	17%	-23%	28µM*
O=c1cc(CO)oc(CN2CCN(Cc3ccccc3)CC2)c1O	?	?	-8%	11%	-14%	50µM*
Cn1cccc1CC(=O)N/N=C/c1ccco1	?	-25%	-8%	2%	0%	.
S=C(NCCCN(Cc1ccc(Cl)c(Cl)c1)c1ccc(Br)cn1)NCCc1cnc[nH]1	.	40µM*	.	.	.	.
SMILES	BAZ2B inh	JMJD2A Tudor inh	PLK1 PBD block	HP1b binding inh	12-LOX inh	G9a block
Cc1ccccc1NC(=O)COC(=O)/C=C/c1cn(-c2ccccc2)nc1-c1cccnc1	4%	-15%	13%	12%	0%	-3%[59 µM]
C=CCSc1nnc(-c2cccc3ccccc23)o1	.	13µM*	.	52%	0%	.
COc1ccc(OCC(=O)Nc2ccc3c(c2)nc(CN2CCCC2)n3C)cc1	-11%	-29%[11.4 µM]	27µM*	-6%	30%	41%[12.7 µM]
O=c1[nH]c(C2CCN(Cc3ccsc3)CC2)nn1Cc1ccccc1	.	.	.	.	37%	.
COc1ccccc1CCC(=O)N1CCC2(CC1)N=C(c1ccc(C)cc1)NO2	.	.	.	.	28%	.
COc1ccc2c(c1)CC/C(=C\c1ccc(OC)c(Cn3cccn3)c1)C2=O	-34%	-31%	-7%	-8%	-26%	?
Cc1ccc(CN2CCN(Cc3ccccn3)CC2CCO)cc1 (centres undefined)	56µM*	-12%	-4%	32%	6%	1%
Cc1ccc(NC2CCCN(C(=O)c3ccc4nccnc4c3)C2)cc1C (centres undefined)	-22%	-16%	-5%	11%	8%	-4%
O=C(COC(=O)c1cn(-c2ccccc2)nc1-c1ccccc1)Nc1ncc(Cl)cc1Cl	?	?	-13%	-4%	25µM*	-1%[12.7 µM]
C=CCn1c(C(C)NC(=O)c2ccccc2)n[nH]c1=S (centres undefined)	-2%	10µM*	-5%	18%	-24%	.
O=C(CCc1nc2ccccc2s1)Nc1ccccc1	-2%	2%	-13%	47%	?	2%
Cn1c(-c2ccccc2)cc(=O)cc1-c1ccccc1	.	.	-8%	.	2%	.
Cc1onc(-c2ccccc2Cl)c1C(=O)NCCCN1CCOCC1	-4%	-5%	-7%	7%	1%	-41%[59 µM]
CC1=C(/C=C/C(C)=C/C=C/C(C)=C/C(=O)O)C(C)(C)CCC1	?	-20%	?	25%	-17%	50µM*!
O=C(NNc1ccccc1[N+](=O)[O-])Nc1ccc(F)cc1F	-15%	-27%	-24%	6%	?	32µM*
CCCOC(=O)Nc1nc2ccccc2o1	79µM*	?	4%	10%	0%	50µM*
O=S1(=O)CC(N2CCN(CC3CC3)CC2)CN1Cc1ccc(F)cc1 (centres undefined)	.	.	-3%	.	-23%	.
CCN(c1ccccc1)S(=O)(=O)c1ccc(OC)c(NC(=O)C2CC(=O)N(Cc3ccccc3)C2)c1 (centres undefined)	-27%	-33%	-9%	21%	-17%	56µM*
CCN1C(c2ccccc2)C(C)C(=O)C(C)C1c1ccccc1 (centres undefined)	3%	40%	3%	62%	360%	-12%
Cc1c(-n2cc(C(=O)O)c(=O)c3cc(F)c(N4CCCC4)c(F)c32)c(=O)n(-c2ccccc2)n1C	-4%	-2%	-10%	25%	?	56µM*
CCOC(=O)Nc1ccc2c(c1)Nc1ccccc1S2	28µM*	40µM*	-3%	-42%	?	8.9µM*
COc1cccc(/C=N/N2CCOCC2)c1O	-4%	-17%	-12%	27%	-5%	-8%
